MITF TRPM1 HTS: activators of MITF-driven TRPM1 promoter reporter, primary screen, cell-based, SK-MEL-5, luciferase, single point | SK-MEL-5 TRPM1-promoter luciferase, 24 h; % of positive control, neutral wells = 0 | activation, % at 12.5 µM | 300,000 compounds, 0.75% hits | AID 588334, 2011;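 active = mean activation of at least 80% with every replicate also reaching 80%; inconclusive = mean reaches 80% but some replicate falls short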;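 also: 0% = neutral control wells and 100% = parthenolide positive control wells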
PAX8 inh HTS: inhibitors of PAX8-driven TPO luciferase reporter, primary screen, RMG-I cells, single concentration; SteadyGlo, 24 h; inhibition, % at 12.6 µM; 360,000 compounds, 1.2% hits; AID 652154, 2013;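 active = mean replicate inhibition at least 60% with every replicate also reaching 60%; inconclusive = only one of the two criteria is met; inactive = mean below 60% and not all replicates reaching 60%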;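 also: luciferase light reporting Pax8 driven TPO promoter activity; plate controls were median of neutral control wells for no effect and mitoxantrone controls for full effect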
MITF TRPM1 inh: inhibitors of MITF-dependent TRPM1 promoter reporter, primary screen, cell-based, SK-MEL-5, single point, luciferase | SK-MEL-5 TRPM1 promoter luciferase, 24 h | inhibition, % at 12.5 µM | 330,000 compounds, 0.83% hits | AID 488899, 2010;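 active = mean inhibition across replicates of 60% or more, whatever share of single replicates reaches that level; inconclusive = some that reach 60%, reason not given; inactive = mean inhibition across replicates below 60%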
EWS-Fli block: EWS/Fli-driven NR0B1 reporter inhibitors, primary screen, A673 cells, NR0B1 luciferase, luminescence, MLPCN library. viability-normalised. inhibition, % at 12.6 µM. 350,000 compounds, 0.67% hits;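 active = mean inhibition of at least 50% after viability correction, with every replicate also passing that limit; inconclusive = mean reaches 50% but only one of two replicates passes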;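 also: firefly luciferase signal divided by Alamar Blue viability fluorescence both relative to DMSO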
esBAF inh: Bmi1 luciferase reporter increase in mESCs, primary screen, esBAF inhibitor project, mouse ES cells, Bmi1 luciferase knock-in, single point. AID 602393, 2012. 350,000 compounds, 2% hits. reporter increase, % at 12.5 µM. 24 h; 100% = twice the neutral-well signal; in the data active = activation above about 40%; inconclusive = no clear call, values can overlap the other calls;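 also: 0% = median of the plate's neutral control wells and 100% = double that signal; a rise in the Bmi1 reporter signal indicates esBAF inhibition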
Wnt act: Wnt/beta-catenin pathway activators, primary screen, cell-based, plate reader, single point | Wnt/beta-catenin reporter cell assay, activator | activation, % at 9.35 µM | 300,000 compounds, 1.2% hits; in the data active = activation above about 30%, passing the limit was not always enough; inconclusive = no clear call, values can overlap the other calls;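 also: 0% = neutral control wells and 100% = positive control wells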
* hit, by the source's call; ? = inconclusive; . = no result given. Only some compounds are listed: those with a hit (about 4% of all), similar ones and a draw of the others.

SMILES | MITF TRPM1 HTS | PAX8 inh HTS | MITF TRPM1 inh | EWS-Fli block | esBAF inh | Wnt act
Cc1cc(C)cc(OCC(=O)N/N=C/c2ccc([N+](=O)[O-])o2)c1 | -67 | 17 | 66* | 13 | . | 0
COc1ccc(-c2csc(N(C)C(=O)c3cccs3)n2)cc1 | 97* | -162 | -89 | -70 | ? | 38*
O=C(Nc1ccc(NC(=O)c2cccs2)cc1Cl)c1ccco1 | 61 | -109 | -62 | -90 | . | 46*
COc1ccc(CNC(=O)C[C@@H]2C=C[C@H](NS(=O)(=O)c3cccc(OC)c3)[C@H](CO)O2)cc1 | . | . | . | -9 | 1 | .
COc1cccc(-c2ccc(CC[C@H]3O[C@H]4CC[C@H](CO)O[C@H]4C[C@@H]3NC(=O)c3cnccn3)cc2)c1 | . | -5 | . | 3 | . | .
O=C(C[C@@H]1CC[C@@H]2[C@H](COC[C@@H](O)CN2Cc2ccc(Oc3ccccc3)cc2)O1)N1CCOCC1 | . | 0 | . | 3 | 7 | .
CCN(CC)c1ccc2cc(-c3nc4ccccc4[nH]3)c(=O)oc2c1 | -80 | . | 79* | . | -34 | .
Cc1ccc2nc3sc(C(=O)N4CCOCC4)c(N)c3cc2c1 | . | 82* | 69* | . | -77 | 9
C[C@H]1CN([C@@H](C)CO)C(=O)c2cccc(NS(=O)(=O)c3ccc(F)cc3)c2O[C@@H]1CN(C)Cc1ccc(-c2ccccc2)cc1 | . | 7 | . | 30 | 11 | .
COc1cccc2sc3ccc(NCCC4CCCN4C)cc3c(=O)c12 (stereo unspecified) | -43 | -41 | 46 | -16 | 9 | 3
C[C@@H]1CCCCO[C@H](CN(C)S(=O)(=O)c2ccc(Cl)cc2)[C@@H](C)CN([C@@H](C)CO)C(=O)c2cc(N(C)C)ccc2O1 | . | 26 | . | -8 | 13 | .
O=C(C[C@H]1C[C@@H]2c3cc(NC(=O)Nc4ccc(C(F)(F)F)cc4)ccc3O[C@@H]2[C@@H](CO)O1)NCc1ccc2c(c1)OCO2 | . | 65* | . | 29 | -10 | .
C[C@@H]1CCCCO[C@H](CN(C)Cc2ccncc2)[C@H](C)CN([C@@H](C)CO)C(=O)c2cc(NS(=O)(=O)c3ccc(F)cc3)ccc2O1 | . | 7 | . | 0 | 7 | .
Cc1onc(-c2ccccc2Cl)c1C(=O)N1CCN(c2nc3ccccc3s2)CC1 | -22 | 24 | 22 | . | -4 | 44*
CCCCN1C(=O)/C(=C/C=C2\Oc3ccccc3N2CC)SC1=S | 13 | -5 | -8 | -35 | -4 | -2
COCC(=O)N(C)C[C@H]1Oc2cc(-c3ccc(C#N)cc3)ccc2S(=O)(=O)N([C@@H](C)CO)C[C@@H]1C | . | 5 | . | -3 | 8 | .
C(=NOCCc1ccccc1)c1ccccn1 | 46 | -220 | -43 | -130 | 95* | 7
C[C@@H]1CN([C@H](C)CO)S(=O)(=O)c2ccc(-c3ccccc3)cc2O[C@H]1CN(C)Cc1ccccn1 | . | . | . | 73* | 11 | .
CCC(=O)Nc1nc(-c2ccccc2)ns1 | . | . | -60 | . | 43* | .
C[C@H](CO)N1C[C@H](C)[C@@H](CN(C)C(=O)Nc2ccc(C(F)(F)F)cc2)OCCCC[C@H](C)Oc2ccc(N(C)C)cc2C1=O | . | 51 | . | 2 | -6 | .
COc1ccc(NC(=S)Nc2ccc(N)c([N+](=O)[O-])c2)cc1 | 19 | -42 | -16 | . | 47* | 45*
Cc1csc(NC(=O)c2ccc3ccccc3n2)n1 | 36 | -47 | -30 | -30 | 3 | 26
Cn1nnnc1Sc1ccc([N+](=O)[O-])cc1Cl | -11 | 11 | 13 | 4 | . | 0
Oc1c(C2=NCCNC(C(F)(F)F)=C2)ccc2ccccc12 | 87* | -242 | -92 | -100 | . | -1
COC(=O)c1ccc(COc2ccc(C)cc2[N+](=O)[O-])o1 | . | -58 | -69 | -8 | . | 36*
SMILES | MITF TRPM1 HTS | PAX8 inh HTS | MITF TRPM1 inh | EWS-Fli block | esBAF inh | Wnt act
C=CCN1C(=O)[C@]2(O[C@H](CCO)[C@@H]([Si](C)(C)c3ccc(OC)cc3)[C@@H]2C)c2cc(NC(=O)[C@H](C)O)ccc21 | . | -5 | . | 5 | . | .
CO[C@H]1CN(C)C(=O)c2cc(NC(=O)c3ccccc3)ccc2OC[C@H](C)N(C)C[C@H]1C | . | . | . | 0 | -1 | .
CN(C)c1ccc(/C=C(\C#N)c2ccccc2)cc1 | 24 | . | -23 | . | 1 | .
COc1ccc(-c2cc3nc(C)n(N)c(=O)c3s2)cc1 | . | 86* | 79* | 90* | . | -11
CCCC(=O)Nc1ccc2c(c1)C(=O)N(C)C[C@H](OC)[C@H](C)CN(Cc1ccccc1)[C@@H](C)CO2 | . | . | . | 11 | 3 | .
C[C@@H]1CN([C@H](C)CO)C(=O)Cc2cc(NC(=O)Nc3ccc4c(c3)OCO4)ccc2O[C@@H]1CN(C)Cc1ccc(Oc2ccccc2)cc1 | . | . | . | 10 | -5 | .
O=C(NCc1cccnc1)/C(=C/c1ccc(-c2ccc(Cl)cc2)o1)S(=O)(=O)c1ccccc1 | -93 | . | 93* | 69* | -9 | -15
COc1cccc(-c2nnc(NC(C)=O)o2)c1 | 17 | -19 | -10 | -7 | -3 | -2
O=C(C[C@H]1CC[C@@H]2[C@H](COC[C@H](O)CN2S(=O)(=O)c2cccc(F)c2)O1)Nc1ccc(-c2ccccc2)cc1 | . | 116* | . | 2 | -5 | .
Cc1ccsc1-c1nc(-c2ccccc2)c(-c2ccccc2)[nH]1 | . | -125 | -9 | . | -3 | 53*
C[C@H](CO)N1C[C@H](C)[C@H](CN(C)S(=O)(=O)c2cn(C)cn2)Oc2ccc(NC(=O)c3ccncc3)cc2CC1=O | . | . | . | -5 | . | .
O=C(NCCCc1ccccc1)c1ccc(F)cc1 | . | . | -51 | . | 64* | .
CCOc1ccc(NC(=O)c2cc3ccccc3cc2OC)cc1 | 30 | -114 | -32 | -76 | ? | 12
Cc1cc(NC(=O)CSc2nc(C(C)(C)C)nc3ccccc23)no1 | -8 | 34 | 9 | 46 | . | -3
COC(=O)C1=CN(c2ccc(OC)cc2OC)C(N)=C(C#N)C1c1cccc([N+](=O)[O-])c1 (stereo unspecified) | . | 28 | . | 57* | . | -17
Cc1noc(C)c1S(=O)(=O)Nc1ccc2c(c1)CC(=O)N([C@@H](C)CO)C[C@@H](C)[C@H](CN(C)C(=O)Nc1ccc(F)cc1)O2 | . | 2 | . | 2 | -2 | .
CN(C)CCCN=c1cc(-c2ccccc2)oc2ccc(Cl)cc12 | 84* | -110 | -78 | -52 | . | 12
O=C1NC(c2ccccc2)=C(c2ccccc2)C1=O | -5 | 1 | 2 | 0 | . | 0
Cc1ccc(OC(=O)c2ccc(Cl)c([N+](=O)[O-])c2)cn1 | 0 | 12 | -1 | -13 | -1 | 0
Cc1noc(C)c1NC(=O)N(C)C[C@H]1OCCCC[C@@H](C)Oc2ccc(NS(=O)(=O)c3ccccc3)cc2C(=O)N([C@@H](C)CO)C[C@@H]1C | . | -15 | . | -5 | 0 | .
O=C(CSc1nnc(-c2ccco2)n1Cc1ccccc1)c1ccccc1 | 91* | . | -82 | . | 44* | .
CN=C1S/C(=C\c2ccc(N3CCOCC3)c(F)c2)C(=O)N1C | . | -26 | -42 | . | 71* | 2
